Data: PubChem BioAssay AID1845226 (National Center for Advancing Translational Sciences (NCATS), 2023)
Inconclusive results are not listed. The source made the active and inactive calls. Calls follow the shape of the dose curve; as a rule, active = well fitted inhibition curve with a large enough effect; inconclusive = small, poorly fitted or top-dose-only effect; inactive = no such curve, though single readings can be large or run the other way.

Experiment: Confirmatory fluorescence-based thiol-reactive (MSTI) qHTS assay for identification of artifact compounds
Settings: MSTI thiol-reactivity probe, 1 h; series mostly up to 39.2 µM; activity change, negative = inhibition: at the top concentration
Method in brief: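 Probe solution (4 uM MSTI, 2% DMSO/PBS, pH 7.4) is dispensed, then compounds are pinned. Plates incubate for 1 h at room temperature, light-protected, before fluorescence is read at 525/598 nm.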
Potency is read from the fitted curve at half-maximal effect.

Activity change, negative = inhibition, inactive:
Cc1ccc(OCc2nc3ccccc3n2Cc2ccccc2Cl)cc1 -4.67%
CCCCn1c(-c2ccc(C)cc2)c(C)n2c3c(=O)n(C)c(=O)n(C)c3nc12 -26%
Cc1cc(C)cc(-n2c(SCC(=O)N3CCCCCC3)nc3c([nH]c4ccccc43)c2=O)c1 352%
COC(=O)c1ccc(NC(=O)CC2C(=O)N(c3ccccc3)C(=O)N2Cc2ccco2)cc1 (stereo unspecified) 188%
O=C(O)c1c(CNCc2cccc(F)c2)c2ccccc2n1Cc1ccccc1 66.1%
Cc1ccc(NC(=O)Cn2c(=O)oc3cc(S(=O)(=O)N4CCCCC4)ccc32)c(Cl)c1 261%
Cc1cccc(NC(=O)CSc2nc3c([nH]c4ccccc43)c(=O)n2C)c1 86.5%
CC/C=C/C/C=C/C/C=C/CCCCCCCC(=O)OCC -15% [at 78.4 µM]
COc1ccc(-c2cc3ccc(O)c(CN4CCOCC4)c3oc2=O)cc1OC -13.7%
COc1cccc(N2CCN(c3c4c(nc5nncn35)CCC4)CC2)c1 29.3%
Clc1ccc(CNc2cc(-c3ccc4c(c3)OCO4)ncn2)cc1 124%
O=C(COc1cccc(Cl)c1)N1CCC(c2nc3ccccc3o2)CC1 40.2%
COc1ccc(C2=NN(CCC(=O)NCCc3ccccc3)C(=O)CC2)cc1 54.8%
CC(C)c1nn2c(=O)cc(COC(=O)c3cccc(NC(=O)COc4ccc(F)cc4)c3)nc2s1 212%
CCCCOc1ccc(C2C(=O)N(C3CCCCC3)CC(=O)N2CCCC)cc1 (stereo unspecified) 3.5%

Potency, active:
O=C(O)CCc1c2ccc(=O)c(O)c-2oc2c(O)c(O)ccc12 1.09 µM
